The first test relates to IRAK1.
With `COc1cc2ncnc(Nc3ccc(F)c(Cl)c3)c2cc1O[C@H]1CC[C@H](N)CC1` [BIBW3133BS], the Kinases covered entry was “IRAK1”.
Still for that read-out and setting: the same measure for `COC[C@@H](C)N[C@H]1CC[C@H](Nc2cc(-c3cccc(NCC4(C#N)CCOCC4)n3)c(Cl)cn2)CC1` [NVP-2]: “IRAK1”; for `Cc1cc(NC(=O)c2cccc(NC(=O)/C=C/CN(C)C)c2)ccc1Nc1nccc(-c2cccnc2)n1` [JNK-IN-7]: “IRAK1”.

Another test relates to JAK2.
In the case of `NC(=O)c1cccnc1COc1cc(-c2ccc(N3CCOCC3)nc2)cc2ncccc12` [BI01125081], the Kinases covered result is given as “JAK2”.
For `COc1cc(Nc2nccc(N3CCC(NC(=O)C4COc5ccccc5O4)C3)n2)cc(OC)c1OC` (stereo not drawn) [GSK1379761], the Kinases covered result is listed as “JAK2”.
For `C[C@@H]1CCN(C(=O)CO)C[C@@H]1N(C)c1ncnc2[nH]ccc12` [PFE-PKIS 34], the Kinases covered entry is given as “JAK2”.

Source of the values: PMC7826789 (International Journal of Molecular Sciences, 2021).
